Test results: PubChem BioAssay AID1159580 (chemical genetic matrix, 2015)
Hit rate of the full screen: of about 5,500 compounds, about 2,000 (36%) were called active. Another 18% or so got no clear call; they are omitted. Cut-off read from the data, not from the text of the source: active = normalized growth mostly below about 0.91 (no sharp cut-off); inconclusive = no clear call, values can overlap the other calls; inactive = mostly above about 0.92. The list shows a part of the results.

Experiment: chemical genetic growth profiling, strain panel (AID 1159580);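 note: tested at 20 µM; growth read once vehicle control cultures reached saturation at 30 °C; 1 = growth at the plate median or of vehicle wells; lower values mean less growth of the strain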
Settings: S. cerevisiae deletion strains, growth OD
[1] = locus YPL241C, strain CIN2, hits give low values

Measured: normalized growth

CC(C)NC[C@H](O)COc1cccc2[nH]ccc12
inactive: locus YAL013W, strain DEP1, hits give low values 0.999 | locus YAL040C, strain CLN3, hits give low values 0.984 | locus YCL061C, strain MRC1 (second series), hits give low values 1.01 | locus YDR363W, strain ESC2, hits give low values 0.994 | locus YER002W, strain NOP16, hits give low values 0.969 | locus YNL153C, strain GIM3, hits give low values 1.01 | locus YNL175C, strain NOP13, hits give low values 1.01 | locus YNL197C, strain WHI3, hits give low values 1.01 | locus YNL224C, strain SQS1, hits give low values 1.01 | locus YNL322C, strain KRE1, hits give low values 0.999 | locus YOR083W, strain WHI5 (second series), hits give low values 1.05 | [1] 1

COc1cc2nc(N(C)CCCNC(=O)C3CCCO3)nc(N)c2cc1OC (configuration not stated)
inactive: locus YAL021C, strain ccr4, hits give low values 1.02 | locus YAL026C, strain drs2, hits give low values 1 | locus YAL030W, strain snc1, hits give low values 0.979 | locus YBL061C, strain skt5, hits give low values 0.986 | locus YBR009C, strain hhf1, hits give low values 1.01 | locus YBR021W, strain FUR4, hits give low values 0.994 | locus YBR023C, strain chs3, hits give low values 0.997 | locus YBR171W, strain sec66, hits give low values 0.988 | locus YBR229C, strain ROT2, hits give low values 1 | locus YBR231C, strain swc5, hits give low values 0.998 | locus YBR279W, strain paf1, hits give low values 0.993 | locus YCL011C, strain gbp2, hits give low values 0.993 | locus YCL016C, strain dcc1, hits give low values 1 | locus YCL029C, strain bik1, hits give low values 1.02 | locus YCL061C, strain MRC1, hits give low values 0.996 | locus YCL069W, strain vba3, hits give low values 0.993 | locus YCR088W, strain abp1, hits give low values 0.986 | locus YDL005C, strain med2, hits give low values 1 | locus YDL035C, strain GPR1, hits give low values 1.03 | locus YDL040C, strain nat1, hits give low values 0.993 | locus YDL074C, strain BRE1, hits give low values 1.03 | locus YDL101C, strain DUN1, hits give low values 1.01 | locus YDL185W, strain tfp1, hits give low values 1.02 | locus YDL192W, strain arf1, hits give low values 1.01 | locus YDR001C, strain nth1, hits give low values 0.997 | locus YDR069C, strain doa4, hits give low values 0.991 | locus YDR101C, strain arx1, hits give low values 1.01 | locus YDR137W, strain rgp1, hits give low values 1 | locus YDR159W, strain sac3, hits give low values 1.03 | locus YDR162C, strain NBP2, hits give low values 1.03 | locus YDR195W, strain ref2 0.972 | locus YDR297W, strain sur2, hits give low values 1 | locus YDR318W, strain mcm21, hits give low values 1.02 | locus YDR334W, strain swr1, hits give low values 0.999 | locus YDR335W, strain msn5, hits give low values 1 | locus YDR388W, hits give low values 0.999 | locus YDR392W, strain spt3, hits give low values 1.01 | locus YDR502C, strain sam2, hits give low values 1 | locus YEL003W, strain gim4, hits give low values 1 | locus YEL037C, strain rad23, hits give low values 0.998 | locus YEL061C, strain CIN8 (second series), hits give low values 0.986 | locus YEL061C, strain CIN8, hits give low values 1.01 | locus YER015W, strain faa2, hits give low values 0.995 | locus YER016W, strain bim1, hits give low values 0.998 | locus YER110C, hits give low values 1 | locus YER111C, strain swi4, hits give low values 0.987 | locus YER155C, strain BEM2 (second series), hits give low values 0.999 | locus YER155C, strain BEM2, hits give low values 0.998 | locus YER167W, strain BCK2, hits give low values 1.01 | locus YFR010W, strain ubp6, hits give low values 0.992 | locus YGL078C, strain dbp3, hits give low values 1 | locus YGL086W, strain mad1, hits give low values 1.01 | locus YGL167C, strain pmr1, hits give low values 0.995 | locus YGL173C, strain kem1, hits give low values 0.994 | locus YGL227W, strain vid30, hits give low values 0.986 | locus YGL240W, strain doc1, hits give low values 0.987 | locus YGL248W, strain PDE1, hits give low values 1.01 | locus YGL253W, strain hxk2, hits give low values 0.992 | locus YGR135W, strain pre9, hits give low values 0.998 | locus YGR252W, strain gcn5, hits give low values 0.95 | locus YHR013C, strain ard1, hits give low values 0.999 | locus YHR027C, strain rpn1, hits give low values 0.997 | locus YHR030C, strain SLT2, hits give low values 1.03 | locus YHR079C, strain IRE1 (second series), hits give low values 0.997 | locus YHR094C, strain hxt1, hits give low values 1 | locus YHR129C, strain ARP1, hits give low values 1.01 | locus YHR142W, strain chs7, hits give low values 0.979 | locus YHR200W, strain rpn10, hits give low values 1.01 | locus YIL066C, strain RNR3, hits give low values 1.04 | locus YIL073C, strain SPO22, hits give low values 1.03 | locus YIL125W, strain kgd1, hits give low values 1.01 | locus YIR030C, strain dcg1, hits give low values 0.995 | locus YJL092W, strain hpr5, hits give low values 0.995 | locus YJL095W, strain BCK1 (second series), hits give low values 0.994 | locus YJL095W, strain BCK1, hits give low values 1.03 | locus YJL115W, strain asf1, hits give low values 1 | locus YJL129C, strain trk1, hits give low values 1 | locus YJL134W, strain LCB3, hits give low values 1.02 | locus YJL154C, strain vps35, hits give low values 0.993 | locus YJL164C, strain tpk1, hits give low values 1 | locus YJL166W, strain qcr8, hits give low values 0.985 | locus YJL168C, strain set2, hits give low values 0.994 | locus YJL187C, strain SWE1 (second series), hits give low values 1.02 | locus YJL187C, strain SWE1, hits give low values 0.999 | locus YJR043C, strain POL32, hits give low values 1.03 | locus YJR075W, strain HOC1, hits give low values 1.01 | locus YKL009W, strain mrt4, hits give low values 1.01 | locus YKL068W, hits give low values 1.01 | locus YKL085W, strain MDH1 (second series), hits give low values 1.02 | locus YKL085W, strain MDH1, hits give low values 1.02 | locus YKL190W, strain CNB1, hits give low values 1.03 | locus YKR001C, strain vps1, hits give low values 1.01 | locus YKR026C, strain gcn3, hits give low values 0.995 | locus YKR091W, strain srl3, hits give low values 0.995 | locus YLL001W, strain dnm1, hits give low values 0.99 | locus YLL026W, hits give low values 0.992 | locus YLL041C, strain sdh2, hits give low values 0.998 | locus YLR027C, strain aat2, hits give low values 0.991 | locus YLR039C, strain RIC1, hits give low values 1.07 | locus YLR058C, strain SHM2, hits give low values 1.02 | locus YLR102C, strain apc9, hits give low values 1.01 | locus YLR221C, strain rsa3, hits give low values 0.998 | locus YLR258W, strain gsy2, hits give low values 0.994 | locus YLR262C, strain YPT6 (second series), hits give low values 0.981 | locus YLR262C, strain YPT6, hits give low values 1.07 | locus YLR268W, strain sec22, hits give low values 0.99 | locus YLR320W, strain mms22, hits give low values 1 | locus YLR330W, strain CHS5, hits give low values 1.02 | locus YLR342W, strain FKS1 (second series), hits give low values 1.03 | locus YLR342W, strain FKS1, hits give low values 0.995 | locus YLR357W, strain rsc2, hits give low values 0.984 | locus YLR370C, strain arc18, hits give low values 1.01 | locus YLR371W, strain rom2, hits give low values 1.02 | locus YLR384C, strain iki3, hits give low values 0.988 | locus YLR418C, strain cdc73, hits give low values 0.995 | locus YML016C, strain PPZ1, hits give low values 1.01 | locus YML032C, strain rad52, hits give low values 1 | locus YML120C, strain ndi1, hits give low values 0.998 | locus YML124C, strain tub3, hits give low values 0.997 | locus YMR058W, strain fet3, hits give low values 0.996 | locus YMR078C, strain ctf18, hits give low values 0.998 | locus YMR125W, strain sto1, hits give low values 0.995 | locus YMR129W, hits give low values 0.987 | locus YMR205C, strain PFK2, hits give low values 0.993 | locus YMR223W, strain ubp8, hits give low values 1.03 | locus YMR231W, strain pep5, hits give low values 1 | locus YMR307W, strain GAS1, hits give low values 1.02 | locus YNL067W, strain RPL9B, hits give low values 1.02 | locus YNL071W, strain lat1, hits give low values 1 | locus YNL209W, strain ssb2, hits give low values 0.996 | locus YNL233W, strain BNI4, hits give low values 1.02 | locus YNL248C, strain rpa49, hits give low values 0.982 | locus YNL250W, strain rad50, hits give low values 1.04 | locus YNL271C, strain bni1, hits give low values 1 | locus YNL298W, strain CLA4, hits give low values 1 | locus YNL307C, strain MCK1, hits give low values 1 | locus YNL322C, strain KRE1 (second series), hits give low values 0.985 | locus YNR049C, strain mso1, hits give low values 0.994 | locus YNR052C, strain pop2, hits give low values 0.995 | locus YOL012C, strain htz1 0.863 | locus YOL147C, strain pex11, hits give low values 1.01 | locus YOR001W, strain rrp6, hits give low values 1 | locus YOR061W, strain CKA2, hits give low values 1.02 | locus YOR069W, strain VPS5, hits give low values 1 | locus YOR070C, strain gyp1, hits give low values 0.998 | locus YOR080W, strain dia2, hits give low values 0.983 | locus YOR083W, strain WHI5, hits give low values 1 | locus YOR106W, strain vam3, hits give low values 1.01 | locus YOR136W, strain idh2, hits give low values 1 | locus YOR144C, strain elg1, hits give low values 0.999 | locus YOR184W, strain ser1, hits give low values 1.03 | locus YOR265W, strain rbl2, hits give low values 0.988 | locus YOR270C, strain vph1, hits give low values 1.03 | locus YOR290C, strain snf2, hits give low values 1.03 | locus YOR316C, strain cot1, hits give low values 0.999 | locus YPL051W, strain arl3, hits give low values 0.997 | locus YPL078C, strain atp4, hits give low values 0.988 | locus YPL106C, strain sse1, hits give low values 0.991 | locus YPL240C, strain hsp82, hits give low values 0.974 | [1] 1.01 | locus YPR119W, strain clb2, hits give low values 0.991 | locus YPR141C, strain kar3, hits give low values 1.01 | locus YPR163C, strain tif3, hits give low values 1 | locus YPR167C, strain met16, hits give low values 1 | strain wtn01, hits give low values 0.998
